# Measured values taken from PubChem BioAssay.
# “And” between values parts separate entries of the source, which are not always exact repeats. Equal values may be shown once. The source made the active and inactive calls. No rule for the calls is given here. Starred links: 1 amine or outer side, 2 acyl side, 3 side chain; linkers in the order of their positions; H or OH if unused. Positions of bridges follow the written chain, without caps; N, C: chain ends. Non-standard residues stand in square brackets, D forms with d. Residues, ends and D or L forms follow the SMILES beside them. Chains are numbered I, II in the order given. Actinocin(9to1) = Cc1c2oc3c(C)ccc(C(=O)[*:1])c3nc-2c(C(=O)[*:2])c(N)c1=O; NMeV = CN[C@H](C(=O)O)C(C)C; Sar = CNCC(=O)O
# Assay: viability loss with induced miR-34 in A549 – imaging, A549 dox-inducible miR-34, nuclei and caspase counts, primary screen (AID 1347080)
# Conditions: A549 miR-34 inducible, Hoechst nuclei count, 48 h; measured here: relative caspase fold change +Dox/-Dox
row,SMILES,fold change
1,CC[N+](C)(C)Cc1ccccc1Br,1.09
2,CCCc1ncc(C[n+]2ccccc2C)c(N)n1,1.48 and 1.05 and 2.66
3,CC[C@]12CCCN3CCc4c(n(c5ccccc45)C(=O)C1)[C@@H]32,1.52
4,C=C1c2cccc(O)c2C(O)=C2C(=O)[C@]3(O)C(O)=C(C(N)=O)C(=O)[C@@H](N(C)C)[C@@H]3[C@@H](O)[C@H]12,1.25 and 1.82
5,Cc1c(N(C)C)c(=O)n(-c2ccccc2)n1C,1.16 and 0.645 and 2.71
6,Nc1ccc(S(=O)(=O)NC(=O)c2ccccc2)cc1,1.13 and 2.49
7,Cc1ccsc1/C=C/C1=NCCCN1C,1.23 and 5.32
8,CC1(C)O[C@@H]2C[C@H]3[C@@H]4C[C@H](F)C5=CC(=O)CC[C@]5(C)[C@H]4[C@@H](O)C[C@]3(C)[C@]2(C(=O)CO)O1,0.796
9,Cc1cc(NC(=O)C2=C(O)c3ccccc3S(=O)(=O)N2C)no1,1.1 and 2.9
10,CN1CCOC(c2ccccc2)c2ccccc2C1 (configuration not stated),1.1 and 3.08
11,CO[C@]12C[C@@H](COC(=O)c3cncc(Br)c3)CN(C)[C@@H]1Cc1cn(C)c3cccc2c13,1.4 and 2.61 and 0.782
12,CC(C)(O)c1ccccc1CC[C@@H](SCC1(CC(=O)O)CC1)c1cccc(/C=C/c2ccc3ccc(Cl)cc3n2)c1,1.4
13,O=C(O)c1ccccc1OP(=O)(O)O,1.05

# Same assay, conditions: A549 miR-34 inducible, Hoechst nuclei count, 48 h; measured here: total cells with miR-34 induction; stronger effect = lower value
row,SMILES,cell count
1,CC[N+](C)(C)Cc1ccccc1Br,8620
2,CCCc1ncc(C[n+]2ccccc2C)c(N)n1,8050 and 8570 and 10100
3,CC[C@]12CCCN3CCc4c(n(c5ccccc45)C(=O)C1)[C@@H]32,3350
4,C=C1c2cccc(O)c2C(O)=C2C(=O)[C@]3(O)C(O)=C(C(N)=O)C(=O)[C@@H](N(C)C)[C@@H]3[C@@H](O)[C@H]12,7110 and 11900
5,Cc1c(N(C)C)c(=O)n(-c2ccccc2)n1C,7950 and 7780 and 11100
6,Nc1ccc(S(=O)(=O)NC(=O)c2ccccc2)cc1,7780 and 10600
7,Cc1ccsc1/C=C/C1=NCCCN1C,8120 and 10200
8,CC1(C)O[C@@H]2C[C@H]3[C@@H]4C[C@H](F)C5=CC(=O)CC[C@]5(C)[C@H]4[C@@H](O)C[C@]3(C)[C@]2(C(=O)CO)O1,4730
9,Cc1cc(NC(=O)C2=C(O)c3ccccc3S(=O)(=O)N2C)no1,8700 and 11400
10,CN1CCOC(c2ccccc2)c2ccccc2C1 (configuration not stated),8830 and 11200
11,CO[C@]12C[C@@H](COC(=O)c3cncc(Br)c3)CN(C)[C@@H]1Cc1cn(C)c3cccc2c13,8590 and 11400 and 9340
12,CC(C)(O)c1ccccc1CC[C@@H](SCC1(CC(=O)O)CC1)c1cccc(/C=C/c2ccc3ccc(Cl)cc3n2)c1,9780
13,O=C(O)c1ccccc1OP(=O)(O)O,9100

# Same assay, conditions: A549 miR-34 inducible, Hoechst nuclei count, 48 h; measured here: total cells without miR-34 induction
row,SMILES,cell count
1,CC[N+](C)(C)Cc1ccccc1Br,9630
2,CCCc1ncc(C[n+]2ccccc2C)c(N)n1,8960 and 9180 and 12400
3,CC[C@]12CCCN3CCc4c(n(c5ccccc45)C(=O)C1)[C@@H]32,3760
4,C=C1c2cccc(O)c2C(O)=C2C(=O)[C@]3(O)C(O)=C(C(N)=O)C(=O)[C@@H](N(C)C)[C@@H]3[C@@H](O)[C@H]12,8180 and 11900
5,Cc1c(N(C)C)c(=O)n(-c2ccccc2)n1C,9080 and 9290 and 12700
6,Nc1ccc(S(=O)(=O)NC(=O)c2ccccc2)cc1,9660 and 11500
7,Cc1ccsc1/C=C/C1=NCCCN1C,9110 and 12800
8,O=C(NCCN1CCOCC1)c1ccc(Cl)cc1,10300 and 10900 and 9280
9,CC1(C)O[C@@H]2C[C@H]3[C@@H]4C[C@H](F)C5=CC(=O)CC[C@]5(C)[C@H]4[C@@H](O)C[C@]3(C)[C@]2(C(=O)CO)O1,6100
10,Cc1cc(NC(=O)C2=C(O)c3ccccc3S(=O)(=O)N2C)no1,9660 and 13300
11,CN1CCOC(c2ccccc2)c2ccccc2C1 (configuration not stated),9020 and 12100
12,CO[C@]12C[C@@H](COC(=O)c3cncc(Br)c3)CN(C)[C@@H]1Cc1cn(C)c3cccc2c13,9980 and 12900 and 10400
13,CC(C)(O)c1ccccc1CC[C@@H](SCC1(CC(=O)O)CC1)c1cccc(/C=C/c2ccc3ccc(Cl)cc3n2)c1,10900
14,Nc1ccc(C(=O)O)c(O)c1,10200 and 11500 and 13800
15,O=C(O)c1ccccc1OP(=O)(O)O,10400

# Assay: chitosan synthesis blockers in C. neoformans – flow cytometry, Cibacron Brilliant Red staining (AID 1347148);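 also: compound exposure lasted three days at 37 degrees C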
# Conditions: Cryptococcus neoformans chitosan, stronger effect = lower value; at 10 µM unless noted
row,SMILES,fold fluorescence
1,CC(C)(Oc1ccc(CCNC(=O)c2ccc(Cl)cc2)cc1)C(=O)O,9.76 [at 138.2 µM] (inactive)
2,COc1cc2c(cc1OC)-c1cc(=Nc3c(C)cc(C)cc3C)n(C)c(=O)n1CC2,11.7 [at 123.3 µM] (inactive)
3,COc1cc(-c2ccc(=O)[nH]n2)ccc1OC(F)F,7.45 [at 186.4 µM] (inactive)
4,CCCOc1ccccc1-c1nc2n[nH]nc2c(=O)[nH]1,6.79 [at 184.3 µM] (inactive)
5,O=C(O)c1ccccc1Nc1cccc(C(F)(F)F)c1,5.28 [at 177.8 µM] (inactive)
6,"Cc1c2oc3c(C)ccc(C(=O)N[C@@H]4C(=O)N[C@H](C(C)C)C(=O)N5CCC[C@H]5C(=O)N(C)CC(=O)N(C)[C@@H](C(C)C)C(=O)O[C@@H]4C)c3nc-2c(C(=O)N[C@@H]2C(=O)N[C@H](C(C)C)C(=O)N3CCC[C@H]3C(=O)N(C)CC(=O)N(C)[C@@H](C(C)C)C(=O)O[C@@H]2C)c(N)c1=O (I: T[dV]P[Sar][NMeV] / II: T[dV]P[Sar][NMeV]; ester I:1-I:C, II:1-II:C; linker I:N-II:N via Actinocin(9to1))",23.3 [at 107.6 µM] (inactive)
